The text below walks through data of PubChem BioAssay AID1566 (Sanford-Burnham Center for Chemical Genomics, 2009).

In all, about 290,000 compounds went through this assay and about 1,800 (0.62%) were called active. What follows is part of a selection rich in actives, with near analogues and random picks from the rest. Unmarked numbers belong to inactive results. Cut-off read from the data, not from the text of the source: active = inhibition above about 50%; inactive = the rest.

A short description of this assay: NOD2 signaling inhibitors, cell-based, luminescence, uHTS, HEK293 (AID 1566). The conditions noted are these: HEK293 NOD2/NF-kB luciferase reporter, at 4 µM, active compounds read high.
Usually inhibition stands for the change of the read-out against control, counted positive when it falls. With `COc1cccc(/C=N/NC(=O)c2nnn(-c3nonc3N)c2C(C)C)c1`, the inhibition was 26.6%. Regarding `COc1ccc(NC(=O)c2cccc(N3C(=O)C4C5C=CC(C6CC56)C4C3=O)c2)cc1` (centres undefined), the inhibition is 9.4%. As for `Cc1oc(-c2ccccc2Cl)nc1CSc1nc2c(c(=O)[nH]1)CCC2`, the inhibition was -2%.

Consider `CCCC(=O)C1=C(O)C(C(=O)OC)C(C)(C)CC1=Nc1cccc2ccccc12` (centres undefined), for which the inhibition was 13.4%. For the molecule `C/C(=N\NC(=O)NC1CCCCC1)c1ccco1`, the inhibition was -11.6%. In the case of `COc1ccc(C(=O)CSc2cc(C)nc3nc(C)nn23)cc1OC` it was 14%; in that of `COc1cc2c(cc1OC)C(COc1ccc(F)cc1)N(C(C)=O)CC2` (centres undefined), 2.4%; in that of `CCOc1ccc(C(=O)CSCC(=O)O)cc1`, 6.2%. Take `Cc1cc(/C=C2\SC(=S)NC2=O)c(C)n1-c1cccc(O)c1`: the inhibition is -226%. Consider `CC(=O)c1ccc(O)c(CC=C(C)C)c1`, for which the inhibition was 34.2%. In the case of `Cc1occc1-c1nnc(SCC(=O)NCC2CCCO2)n1C` (centres undefined), the inhibition is 8.4%. With `COC(=O)c1ncn(C2OC(COC(C)=O)C(OC(C)=O)C2OC(C)=O)n1` (centres undefined), the inhibition is 18.8%. In the case of `Cc1ccc(C(=O)Nc2ccc(CC(=O)O)cc2)o1`, the inhibition is 7.5%. In the case of `COc1cccc(Oc2c(C)oc3c(CN4CCCCC4)c(O)ccc3c2=O)c1`, the inhibition is 18.7%. On to `Cc1cc(Br)c(S(=O)(=O)NCc2ccncc2)cc1C`, for which the inhibition was 48.6%.

Regarding `Cc1ccccc1-n1cc(C(=O)c2cc(Cl)ccc2O)cc(C#N)c1=O`, the inhibition was 1.1%.

`COc1ccc2[nH]c(C)c(CCNC(=S)Nc3cccc(C)c3)c2c1`: the inhibition is -5.2%. In the case of `Cc1ccc(C(=O)OCC(=O)c2cc(C)n(CC3CCCO3)c2C)cc1` (centres undefined) it was 18.2%. With `Cc1ccc(-c2nc3n(n2)Cc2ccccc2-3)cc1`, the inhibition was -79.2%.

Regarding `CCC1C/C(=C\c2cccnc2)C(=O)/C(=C/c2cccnc2)C1` (centres undefined), the inhibition was 94.6% (active). Next, `Cn1c(=O)[nH]c(=O)c2c1nc(NCc1ccccc1)n2Cc1ccc(F)cc1`: 16%.

Take `CCn1c(C)nc2cc(-c3nc4n(n3)Cc3ccccc3-4)ccc21`: the inhibition was 93% (active). For `O=C1CCCN1CCC1CCN(C(=S)Nc2ccc(F)cc2)CC1`, the inhibition was 1.1%. In the case of `Cc1ccccc1N/N=C/c1sc(=O)n(Cc2cccc(C(=O)O)c2)c1Cl` it was 51.6% (active). Turning to `CC(C)(C)NC(=O)NC(=O)COC(=O)Cc1c(Cl)cccc1Cl`, the inhibition was 1.1%. As to `CN(C(=O)c1cnc(N2CCN(c3ncccn3)CC2)c2ccccc12)c1ccc(Cl)cc1`, the inhibition was 15.1%. Next, `CCc1nnc(NC(=O)CCC(=O)N2CCN(Cc3ccc(Cl)cc3)CC2)s1`: 5.9%; `CC1CC(C)CN(C(=O)c2nn(C)c3c2CSc2ccccc2-3)C1` (centres undefined): 51.5% (active); `Cc1ccc(-n2nc(C)c3c(=O)[nH]c(C(F)(F)F)nc32)cc1`: 32.3%. In the case of `CCOc1ccc(N=C2NC(=O)S/C2=C\c2ccc(Cl)cc2)cc1` it was -11%; in that of `COc1ccc(-c2nc(CN3CCN(c4ccccc4OC)CC3)c(C)o2)cc1`, 1.8%. Turning to `Cc1cc(C)nc(N(C#N)Cc2cccc([N+](=O)[O-])c2)n1`, the inhibition is 15.2%.

Take `O=C(c1ccccc1)N1CCN(CC(O)COc2cccc3ccccc23)CC1` (centres undefined): the inhibition was -10%. For `Cc1nc(N2CCN(c3ccccn3)CC2)c2c(C)c(C(=O)Nc3ccc(F)cc3Cl)sc2n1`, the inhibition was 33.8%. Turning to `Fc1ccccc1NC(=S)NNc1ncc(C(F)(F)F)cc1Cl`, the inhibition was 13.7%. On to `CCN=C1NN=C(c2ccc(C)cc2)CS1`, for which the inhibition was -71.4%.

In the case of `C#CC(=O)N(c1ccc(OC)cc1OC)C(C(=O)NC1CCCC1)c1cccs1` (centres undefined), the inhibition was 62% (active).

For `CC[N+](CC)(CCO)CCCN1C(=O)C2CC=C(Cl)CC2C1=O` (centres undefined), the inhibition was 1.4%. In the case of `Cc1nnc(SCC(=O)Nc2cccc([N+](=O)[O-])c2)n1CC1CCCO1` (centres undefined) it was 2.2%. Consider `COc1ccc(NC(=O)COC(=O)C2CCC(C(C)(C)C)CC2)c([N+](=O)[O-])c1` (centres undefined), for which the inhibition is 16.1%. For `Cc1ccc(NC(=O)Nc2ccc3c(c2)CCC3)cc1C`, the inhibition is -15.3%. In the case of `CCN1CCN(Cc2ccc(NC(=O)c3ccc(C)c(NC(=O)C(=O)c4c[nH]c5ccccc45)c3)cc2C(F)(F)F)CC1` it was 57% (active). With `COC(=O)c1sc(N2C(=O)C(O)=C(C(=O)c3ccc(C)o3)C2c2ccco2)nc1C` (centres undefined), the inhibition was 39.6%.

For the molecule `CCN(CC)c1ccc(/C=N/Nc2nc3ccccc3[nH]2)c(O)c1`, the inhibition is -63.5%. `N/C(CC(=O)Nc1cccc(C(F)(F)F)c1)=N/O`: the inhibition was 5.4%. For `COc1ccc(-n2c(C)cc(/C=C3/SC(=S)N(C)C3=O)c2C)cc1`, the inhibition is 24.3%. As for `CC(=O)Nc1ccc(S(=O)(=O)Nc2nc3ccccc3nc2N2CCCC2)cc1`, the inhibition is -6%. With `CC(=O)c1sc(-c2ccc(F)cc2F)nc1C`, the inhibition was -0.7%.

For the molecule `Cc1cc(-c2nnc(SCC(=O)c3ccc(Cl)cc3)o2)no1`, the inhibition is 1.2%. Consider `COc1cccc(N2CC(C(=O)Nc3nnc(SCCN4CCOCC4)s3)CC2=O)c1` (centres undefined), for which the inhibition was 14.1%. Take `CN1CCN(C(=S)c2cn(Cc3ccccc3F)c3ccccc23)CC1`: the inhibition is 2.8%. Regarding `O=C(COc1cccc(Cl)c1)Nc1nc(-c2ccc(S(=O)(=O)N3CCOCC3)cc2)cs1`, the inhibition is -0.1%. On to `Clc1ccc(-n2ncc3c(N4CCCCCC4)ncnc32)cc1`, for which the inhibition was 70.6% (active). Consider `Cc1sc2ncnc(N3CCN(Cc4ccccc4)CC3)c2c1-c1ccccc1`, for which the inhibition was -9.7%. On to `CC(C)c1ccc(NC(=O)c2ccccc2NC(=O)C2CC=CCC2C(=O)O)cc1` (centres undefined), for which the inhibition is -9.6%.

`O=C(N/N=C/c1cc([N+](=O)[O-])ccc1O)c1ccc(COc2ccc3c(c2)CCC3)o1`: the inhibition is 50.4% (active).

Regarding `COC(=O)c1sccc1NC(=O)CSc1ccccc1NS(=O)(=O)c1ccc(Cl)cc1`, the inhibition was 28.6%.

For the molecule `CC(C)CNC(=O)CSc1nc2scc(-c3ccccc3)c2c(=O)[nH]1`, the inhibition is 37.7%. Turning to `CCCCc1ccc(NC(=S)NCCc2ccc(S(N)(=O)=O)cc2)cc1`, the inhibition was 24.9%. For `CCN(CC)S(=O)(=O)c1cccc(C(=O)N[C@@H](C)c2nc3ccccc3[nH]2)c1`, the inhibition is 11.7%. Consider `Cc1cc(C(=O)CN2CCCCC2)c(C)n1-c1ccc(F)cc1`, for which the inhibition was -23.5%. Consider `Cc1cccc(-n2ncc3c(NC4CCCCC4)ncnc32)c1`, for which the inhibition was 7.4%. In the case of `O=C(N/C(=C\c1cccnc1)C(=O)N1CCCCC1)c1cccc(Br)c1` it was 0.3%; in that of `C=CCN=C1NN=C(c2cc(C)n(CCOC)c2C)CS1`, 65.1% (active); in that of `COc1ccc(/C=C(\NC(=O)c2ccc(OC)cc2)C(=O)N2CCCCC2)cc1`, -9.7%.

In the case of `Cn1c(=O)c2c(nc(SCC(=O)O)n2Cc2cc3c(cc2Cl)OCO3)n(C)c1=O`, the inhibition was 3%. In the case of `O=C(NCCc1ccccc1)C1CCCN(c2ncnc3c2nc2n3CCCCC2)C1` (centres undefined), the inhibition was 18.5%. Next, `O=C(COc1ccccc1)Nc1ccncc1`: 5.2%; `CC1(C)CC(N2CCCCC2)=CC(=[N+]2CCCCC2)C1`: 44.9%. Next, `O=C(CSc1nnnn1C1CCCCC1)NNC(=O)c1ccco1`: 5.4%; `Cc1ccc(C(=O)NC(=S)Nc2ccc(N3CCOCC3)cc2)cc1C`: 50.7% (active). `O=S(=O)(Nc1cccc(-c2cn3cccnc3n2)c1)c1ccccc1`: the inhibition is 4.2%.

For `CCCCNC(=O)c1cn(CC)c2ccc(S(=O)(=O)N3CCCCCC3)cc2c1=O`, the inhibition is -6.4%. Next, `Fc1ccc2[nH]c3c(N4CCN(Cc5ccc6c(c5)OCO6)CC4)ncnc3c2c1`: 55.3% (active).

With `O=C(Nc1ccccc1)c1cccc(N2C(=O)C3C4C=CC(C5CC45)C3C2=O)c1` (centres undefined), the inhibition was 31.7%. In the case of `Cc1cc(OCC(=O)Nc2ccncc2)ccc1Br` it was 38.2%; in that of `Cc1cc(NC(=O)CSc2ncnc3ccccc23)no1`, 20%.

`COC(=O)N/N=C/c1ccc([N+](=O)[O-])o1`: the inhibition was -0.6%. Turning to `COc1cc(/C=C2/CC/C(=C/c3ccc(O)c(OC)c3)C2=O)ccc1O`, the inhibition is -69.1%. On to `Nc1cc(S(=O)(=O)O)cc([N+](=O)[O-])c1O`, for which the inhibition was 8.2%. As to `Cc1nc2ncnn2c(N2CCN(C(c3ccccc3)c3ccccc3)CC2)c1C`, the inhibition was 11.8%. `COCc1cc(Sc2ccc(OC)cc2)nc(-c2ccccc2)n1`: the inhibition was 18.2%. For the molecule `Cc1ccn2c(NC(=O)c3cccs3)c(-c3ccccc3)nc2c1`, the inhibition was 17.5%. Next, `Cc1ccc2nc(NC(=O)CSCC(=O)OCC(=O)c3ccccc3)sc2c1`: 51.5% (active); `Cc1sc2c(=O)n3c(nc2c1C(=O)NC1CCCCC1)CCCCC3`: 16.8%; `CC(CCc1ccccc1)NC(=O)C(=O)c1c[nH]c2ccccc12` (centres undefined): 6.1%.

In the case of `CCCc1nnc(NC(=O)CCC(=O)N2CCN(Cc3ccc(Cl)cc3)CC2)s1`, the inhibition is 53.2% (active). As for `Cc1ccc(C)c(OCC(=O)Nc2nc3ccc([N+](=O)[O-])cc3s2)c1`, the inhibition was 25.2%.

As to `COc1ccc(CN(Cc2nc3ccccc3c(=O)[nH]2)C(=O)c2ccco2)cc1`, the inhibition was 6.4%. Next, `CCOC(=O)c1sc2ccccc2c1OC(=O)c1ccccc1`: 27.7%; `COC(=O)c1c(-c2cccs2)csc1NC(=O)CSc1ncnc2sc(C)c(C)c12`: 51.2% (active). In the case of `CCC(C)c1cc(S(=O)(=O)N2CCOCC2)ccc1OC` (centres undefined) it was -10.6%; in that of `Oc1ccc(N=Nc2ccc3c(c2)OCCO3)c(O)c1`, -142%. Next, `O=C(c1ccc(N2CCN(C(=O)c3ccc(F)cc3F)CC2)cc1)c1cccc(F)c1`: 10.3%.
